In PubChem BioAssay (Tox21):
Inconclusive results are not listed. Entries that show only a call come without a potency. Active and inactive are the calls of the source. Unless noted, calls come from the whole dose curve; as a rule, active = well fitted curve in the direction sought with a large enough effect in the repeat runs; inconclusive = weak or mixed curves; inactive = no such curve, though single readings can be large; an effect the other way counts as inactive or inconclusive.

What was measured:
[1] = qHTS assay to identify small molecule antagonists of the estrogen related receptor (ERR) signaling pathway from Tox21 library - cell viability counter screen (AID 1224834); note: nearly all actives have a fitted effect of over 30% in size; note: potency is the fitted concentration of half-maximal effect
Outline: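 Compounds in DMSO were pinned onto ERR cells that had been incubated for 6 h, and the plates were held at 37 C for 17.5 h. CellTiter-Fluor reagent was then added and fluorescence was measured after 30 min.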

[2] = target: Luciferin 4-monooxygenase (Photinus pyralis) (UniProt P08659); assay: qHTS assay to identify small molecule inhibitors of firefly luciferase (AID 1224835); note: series mostly up to about 120 µM; nearly all actives have a fitted effect of over 25% in size
Sequence of Luciferin 4-monooxygenase (Photinus pyralis) (P08659 whole entry, looked up): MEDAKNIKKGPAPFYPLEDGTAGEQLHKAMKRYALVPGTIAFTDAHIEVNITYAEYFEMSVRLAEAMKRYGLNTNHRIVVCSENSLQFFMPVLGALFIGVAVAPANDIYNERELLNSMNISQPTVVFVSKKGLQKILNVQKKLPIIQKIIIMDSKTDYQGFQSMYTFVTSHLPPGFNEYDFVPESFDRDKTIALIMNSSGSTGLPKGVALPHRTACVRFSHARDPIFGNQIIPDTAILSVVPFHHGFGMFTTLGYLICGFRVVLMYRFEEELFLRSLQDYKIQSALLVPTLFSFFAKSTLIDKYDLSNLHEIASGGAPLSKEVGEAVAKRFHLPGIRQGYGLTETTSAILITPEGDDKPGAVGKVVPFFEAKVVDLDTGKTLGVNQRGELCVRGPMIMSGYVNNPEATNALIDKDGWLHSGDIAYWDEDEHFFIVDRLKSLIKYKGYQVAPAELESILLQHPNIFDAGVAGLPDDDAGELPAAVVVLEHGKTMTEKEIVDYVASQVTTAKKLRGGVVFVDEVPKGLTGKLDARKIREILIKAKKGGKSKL
Outline: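 Biochemical qHTS: compounds run as interplate titrations against purified firefly enzyme, with D-luciferin and ATP each at its KM concentration. Light output recorded by CCD imaging.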

[3] = qHTS assay to identify small molecule agonists of the constitutive androstane receptor (CAR) signaling pathway - cell viability counter screen (AID 1224836); note: series mostly up to about 92 µM; nearly all actives have a fitted effect of over 45% in size
Outline: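 Fluorescence from CellTiter-Fluor indicates live cells after 23 h exposure. The human hepatoma line expresses hCAR and a CYP2B6-2.2kb reporter. Incubation medium contains 0.75 uM PK11195 (final).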

[4] = qHTS assay to identify small molecule antagonists of the constitutive androstane receptor (CAR) signaling pathway - cell viability counter screen (AID 1224837); note: series mostly up to about 92 µM; nearly all actives have a fitted effect of over 45% in size
Outline: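 Cells are seeded, rested 4 hr at 37 C/5% CO2, dosed with compound (15-point series) and 50 nM CITCO, incubated a further 23 hr, and then CellTiter-Fluor reagent is added before fluorescence is read. The line is HepG2 with stable hCAR and CYP2B6-2.2kb.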

[5] = target: Nuclear receptor subfamily 1 group I member 3 (Homo sapiens) (UniProt Q14994); assay: qHTS assay to identify small molecule antagonists of the constitutive androstane receptor (CAR) signaling pathway (AID 1224838);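 note: HepG2 cells stably expressing hCAR with CYP2B6 luciferase reporter stimulated by CITCO; nearly all actives have a fitted effect of over 40% in size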
Sequence of Nuclear receptor subfamily 1 group I member 3 (Homo sapiens) (Q14994 whole entry, looked up): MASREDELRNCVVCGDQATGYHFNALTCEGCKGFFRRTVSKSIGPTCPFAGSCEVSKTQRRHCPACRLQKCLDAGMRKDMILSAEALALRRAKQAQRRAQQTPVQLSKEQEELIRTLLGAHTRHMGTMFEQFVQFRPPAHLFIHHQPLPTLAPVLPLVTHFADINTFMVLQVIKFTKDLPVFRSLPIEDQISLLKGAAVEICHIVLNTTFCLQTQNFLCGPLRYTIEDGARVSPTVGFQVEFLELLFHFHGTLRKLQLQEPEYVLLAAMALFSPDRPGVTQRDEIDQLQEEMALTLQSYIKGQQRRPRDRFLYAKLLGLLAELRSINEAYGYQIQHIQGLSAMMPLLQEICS
Outline: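 Luminescence from a CYP2B6-2.2kb promoter reporter in hCAR-expressing HepG2 cells reflects CAR signaling. Cells received compounds at 15 concentrations and 50 nM CITCO (final), then incubated 24 h at 37 C/5% CO2.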

[6] = qHTS assay to identify small molecule antagonists of the estrogen related receptor signaling pathway with the pleiotropic PPARgamma coactivator (PGC) from Tox21 10K library - cell viability counter screen (AID 1224840; active = well fitted cell-killing curve with a large enough effect in the repeat runs, not every such curve was filed as active; note: nearly all actives have a fitted effect of over 40% in size; note: potency is the fitted concentration of half-maximal effect)
Outline: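 Cell viability is measured by CellTiter-Fluor fluorescence in PGC/ERR cells that receive compounds after a 6-hour attachment period and are then incubated 17.5 hours at 37 C.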

[7] = qHTS assay to identify small molecule antagonists of the estrogen related receptor signaling pathway with the pleiotropic PPARgamma coactivator (PGC) from Tox21 10K library (AID 1224841; call rule not given here; note: series mostly up to about 92 µM; actives are mostly falling curves and most rising ones were filed inactive; nearly all actives have a fitted effect of over 50% in size)
Outline: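 Cells stably carrying the PGC/ERR reporter, seeded at 2,000 per well, received pin-transferred compounds 6 h post-plating. Exposure lasted 18 h at 37 C. Signal: One-Glo luminescence.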

[8] = qHTS assay to identify small molecule agonists of the estrogen related receptor signaling pathway with the pleiotropic PPARgamma coactivator (PGC) from Tox21 10K library (AID 1224842); note: nearly all actives have a fitted effect of over 15% in size
Outline: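 PGC/ERR reporter cell line, 2,000 cells per well, incubated 6 h at 37 C before 23 nL compound in DMSO was added. After 18 h at 37 C, One-Glo luminescence read following 30 min at room temperature.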

Compound	Potency [1]	Potency [2]	Potency [3]	Potency [4]	Potency [5]	Potency [6]	Potency [7]	Potency [8]
Cc1cc(O)ccc1O	61.8 µM (active)	inactive	inactive	inactive	inactive	61.8 µM (active)	inactive	inactive
O=C1NCCN1CCO	inactive	inactive	inactive	inactive	inactive	inactive	–	–
C=C1c2cccc(O)c2C(O)=C2C(=O)[C@]3(O)C(O)=C(C(N)=O)C(=O)[C@@H](N(C)C)[C@@H]3[C@@H](O)[C@H]12	inactive	inactive	inactive	inactive	inactive	inactive	inactive	inactive
FC(F)(F)c1ccccc1Cl	inactive	inactive	inactive	inactive	inactive	inactive	inactive	inactive
C[C@@H](O)[C@H]1C(=O)N2C(C(=O)O)=C([C@H]3CCCO3)S[C@H]12	inactive	inactive	inactive	inactive	–	inactive	–	–
Cc1cscn1	inactive	inactive	inactive	inactive	–	inactive	–	–
